Sampled rows, rich in hits. Any-hit rate of the full collection: about 19%.
IL-1B inflam inh: inflammasome signaling inhibition, IL-1 beta readout; THP-1 LPS/ATP IL-1B secretion, AlphaLISA, 16 h; hits give low values; activity change, % at 57.5 µM; hit rate 4.7% among 360,000; AID 743279; in the data active means activity change below about -50%; inconclusive means mostly about -30% to -49%; further: on the % scale 0 is the no-effect control and ±100 the full control effect
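THP-1 cells pretreated 1 hr with compounds (up to 57.5 uM final), then stimulated with LPS (250 ng/mL final) plus ATP (1.25 mM final); secreted IL-1B measured by AlphaLISA after 16 hr, decreased signal indicating inhibition.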
TGFb SMAD3 inh: inhibitors of TGF-b signaling; HepG2 CAGA-GFP TGF-b/SMAD3 reporter, GFP fluorescence, 18 h; TGF-beta stimulated, 500 pg/mL final; Potency, µM (top dose mostly 46.1 µM), for inactives: at the top dose activity, negative = inhibition, usual class: inhibitors; hit rate 1.2% among 410,000; further: potency means the concentration at half of the fitted maximal effect; on the % scale 0 is the no-effect control and ±100 the full control effect; nearly all actives have a fitted effect of over 65% in size
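Read-out: total well GFP (ex488/em500-530) summed from mean per-cell fluorescence. Cells: HEPG2 CAGA-GFP, 1% FBS DMEM, 18 h at 37 degrees C with 500 pg/mL final TGF-beta. Unstimulated wells served as the full-inhibition control; stimulated DMSO wells = 0%.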
HepG2 tox: kills HepG2 cells in TGF-b inhibitor counter-screen; Potency, µM (series often up to 46.1 µM), for the others: top-dose activity change, negative = cytotoxicity, most hits filed as cytotoxic; hit rate 0.76% among 410,000; HepG2 CAGA-GFP viability, ATP luminescence, 18 h; further: potency means the concentration at half of the fitted maximal effect
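CellTiter-Glo luminescence gave cytotoxicity after 18 hours at 37 degrees C. The cells were HepG2 CAGA-GFP in 1% FBS DMEM, stimulated with 500 pg/mL TGF-beta after compound addition. %Activity was normalised to no-cell wells (complete cell-killing) and DMSO (no toxicity), and curves were fitted and classified.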
DT40 TDP1 no CPT: qHTS for Inhibitors of human tyrosyl-DNA phosphodiesterase 1 (TDP1): qHTS in cells in absence of CPT; Potency, µM (top dose mostly 46.2 µM), without a hit: top-dose activity change, negative = growth inhibition, usual class: inhibitors; DT40 Tdp1-/- hTDP1 cells, no CPT, ATP luminescence, 48 h; hit rate 15% among 420,000; further: potency means the concentration at half of the fitted maximal effect; on the % scale 0 is the no-effect control and ±100 the full control effect; nearly all actives have a fitted effect of over 55% in size
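Readout: luminescence from CellTiter-Glo after 30 min in the dark at RT. Cells: DT40 Tdp1-/- with stable hTDP1, 400/well. Exposure: compounds alone, ≥48 hr, 37 °C.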
TDP1 cell CPT: DT40-hTDP1 cell growth loss with CPT; hit rate 12% among 420,000; Potency, µM (doses to about 46.2 µM), for inactives: at the top dose activity change, negative = growth inhibition, actives largely listed as inhibitors; chicken DT40 Tdp1-/-;hTDP1 cells + 20 nM CPT, ATP luminescence, 48 h; further: potency means the concentration at half of the fitted maximal effect; on the % scale 0 is the no-effect control and ±100 the full control effect; nearly all actives have a fitted effect of over 55% in size
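Chicken DT40 Tdp1-/- cells complemented with human TDP1, 400 cells/well, exposed to compounds plus 20 nM camptothecin for at least 48 h at 37 C; viability read as ATP content by CellTiter-Glo luminescence.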
TDP1 inh: inhibitors of human tyrosyl-DNA phosphodiesterase TDP1 | AID 485290 | Potency, µM (doses to about 130 µM), without a hit: at the highest dose activity change, negative = inhibition, hits mostly inhibitors | recombinant TDP1, AlphaScreen DNA substrate cleavage | hit rate 0.28% among 350,000; further: potency means the concentration at half of the fitted maximal effect; on the % scale 0 is the no-effect control and ±100 the full control effect; nearly all actives have a fitted effect of over 40% in size
Target sequence (Q9NUW8 whole entry, looked up): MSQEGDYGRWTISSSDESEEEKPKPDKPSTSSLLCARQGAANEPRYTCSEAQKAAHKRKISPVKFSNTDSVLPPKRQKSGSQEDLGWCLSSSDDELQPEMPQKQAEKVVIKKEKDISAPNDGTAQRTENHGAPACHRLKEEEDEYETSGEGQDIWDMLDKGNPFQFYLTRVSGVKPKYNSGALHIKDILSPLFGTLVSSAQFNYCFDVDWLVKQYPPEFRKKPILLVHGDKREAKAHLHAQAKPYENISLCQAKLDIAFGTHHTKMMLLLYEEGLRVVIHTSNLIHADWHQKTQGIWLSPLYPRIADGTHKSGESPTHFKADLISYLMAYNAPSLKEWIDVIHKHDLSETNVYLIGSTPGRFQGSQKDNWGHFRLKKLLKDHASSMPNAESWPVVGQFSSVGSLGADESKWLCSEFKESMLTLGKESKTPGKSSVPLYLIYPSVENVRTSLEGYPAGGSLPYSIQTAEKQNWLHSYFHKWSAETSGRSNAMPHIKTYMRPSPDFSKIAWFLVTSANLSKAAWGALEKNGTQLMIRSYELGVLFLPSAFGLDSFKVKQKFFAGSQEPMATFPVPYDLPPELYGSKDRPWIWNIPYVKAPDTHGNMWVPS
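Here, a 5' biotin and 3' phosphotyrosine-FITC DNA oligonucleotide reports Tdp1 activity: intact substrate bridges AlphaScreen beads, while cleavage leaves a 3' phosphate and drops signal. All incubations at room temperature.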
The depositor's hits bear a star; i = inactive; u = inconclusive; x = no result given; [ ] = dose if it differs, or a comment. Unless noted, the call rests on the fitted dose curve; in most records, active means well fitted curve in the direction sought with a large enough effect; inconclusive means small, poorly fitted or top-dose-only effect, or another doubt; inactive means no such curve, though single readings can be large; an effect the other way counts as inactive or inconclusive.

SMILES	IL-1B inflam inh	TGFb SMAD3 inh	HepG2 tox	DT40 TDP1 no CPT	TDP1 cell CPT	TDP1 inh
COc1ccc([C@H]2C[C@H](n3cc(C4CC4)nn3)[C@@H](O)CN2C(=O)C2CCCCC2)cc1	-16	2%	5%	3%	-6%	x
CC(C)(C)c1ccc(CC(=O)N2CCC2(C)C(=O)N2CCCCC2)cc1 (centres undefined)	28	3%	-2%	-32%	u	x
CN(CCC#N)c1ccc(C=C(C#N)c2ccc(Br)cc2)cc1	-20	0%	-26%	u	u	x
COc1ccc(OC)c(NS(=O)(=O)c2ccc(-c3coc(C)n3)cc2)c1	31	-9%	-3%	u	u	9%
Cc1ccc(NC(=O)C2CC(=O)N(c3ccc(OC(C)C)cc3)C2)cc1 (centres undefined)	x	-29%	-24%	-17%	u	-8%[12.3 µM]
Cc1cccc(NC(=O)c2onc3c2CCCC3)n1	-3	11%	-98%	u	9.2µM*	-1%
CCOC(=O)c1sc(NC(=O)c2cc3nc(-c4ccc(Br)cc4)cc(C(F)(F)F)n3n2)c(C(=O)OCC)c1C	x	u	-19%	23µM*	u	0%
COc1cccc([C@@H]2Oc3ccc(OC)cc3/C(=N/O[C@@H](C)CN3CCCCc4nc(C)c(C)cc43)[C@@H]2O)c1	x	x	x	x	x	5%[21 µM]
CCOc1ccc(NC(=O)NC23CC4CC(CC(C4)C2)C3)cc1	-67*	-12%	-15%	23µM*	21µM*	6%
COc1cccc(C2C(C(=O)Nc3ccccc3)=C(C)N=c3s/c(=C/c4ccc(OCC(=O)O)cc4)c(=O)n32)c1 (centres undefined)	1	4%	-26%	-19%	5%	-3%
CC(=O)c1ccc(NC(=O)C2CCN(S(=O)(=O)c3ccc4c(c3)CCCN4C(=O)C3CCC3)CC2)cc1	x	-8%	-28%	u	12µM*	3%
CC(=O)Nc1nc2ccc(NC(=O)c3ccco3)cc2s1	-25	-5%	-6%	18µM*	u	-6%
COc1ccc(NC(=O)NC23CC4CC(CC(C4)C2)C3)cc1OC	-13	12%	-10%	u	-18%	6%
O=C1OC(c2cccs2)=N/C1=C\c1ccc(-c2cccc(Cl)c2)o1	26	2%	-22%	u	21µM*	4%
Oc1ccc(C=NNC(=S)Nc2ccccc2)nc1	97	4%	-43%	5.2µM*	5.2µM*	x
COc1ccc(Cl)cc1-c1cc(C(=O)Nc2ccccc2)[nH]n1	-22	3%	-38%	u	u	x
COc1ccc(CC(N)c2csc(Nc3cccc(OC)n3)n2)cc1 (centres undefined)	0	u	13µM*	13µM*	15µM*	x
Cc1ccc(S(=O)(=O)N(C)c2cc(S(=O)(=O)N3CCOCC3)c(C)cc2C)cc1	-4	14%	0%	u	-24%	-3%
CCN(CC)c1ccc(C(=O)Nc2ccc3nc(N(CC)CC)cc(C)c3c2)cc1	x	0%	-31%	u	u	0%
COc1ccc(CNC(=O)c2cc(-c3cc(C)cc(C)c3O)n[nH]2)cc1	-68*	u	-29%	u	u	8%
COc1ccc(C(=O)N2CCC3(CCN(Cc4nccs4)CC3)CC2)cc1	x	x	x	-22%	0%	x
C[N+]1(CC(=O)c2ccc3ccccc3c2)CCOCC1	x	-3%	3%	-4%	8%	x
CCOc1ccc(N(CC)C(=O)c2cc3c(s2)-c2ccc(Cl)cc2SC3)cc1	x	u	-20%	u	12µM*	5%
CCc1ccccc1N1C(=O)N(C)c2ccccc2S1(=O)=O	x	u	-3%	u	-21%	3%

Screening results: PubChem BioAssay, National Center for Advancing Translational Sciences (NCATS)
